Measurements published in PubChem BioAssay AID808 (Columbia University Molecular Screening Center, 2007).
Hit rate of the full screen: of about 93,000 compounds, about 180 (0.19%) were called active.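 Rule for the calls: active = activation above the screen mean plus 3 SD, with well images confirming the hit on visual review (cut at about 28% in these data, passing the limit was not always enough); inconclusive = activation above that limit but images do not confirm it; inactive = activation not above that limit.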 The entries come from a sample that favours actives as a whole.

Assay: enhancers of endothelial VCAM-1 upregulation by TNFa – imaging, HUVEC, TNFa stimulus, immunofluorescence, primary screen (AID 808);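 note: signal is the number of cytoplasmic VCAM-1 stained grains per positive cell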
Settings: HUVEC TNFa-stimulated VCAM-1 immunofluorescence, high-content imaging; at 2 µM; active compounds read high; scaled per plate to unstimulated/TNFa-only wells

activation, inactive:
O=C(NCCN1CCN(Cc2ccccc2)CC1)c1cc2c(=O)[nH]c3ccccc3c2s1 2.1%, CC(CCc1ccccc1)NC(=O)c1ccc(Br)o1 (stereo not drawn) -95.4%, NS(=O)(=O)c1cccnc1Nc1cccc(Cl)c1 4.4%, Cc1c(C(=O)OCC(=O)N(CCC#N)c2ccccc2)oc2c1ccc1ccccc12 -4.9%, Cc1ccc(S(=O)(=O)NC(=O)N2CCCC(C)(C)C2)cc1 4.1%, CCN(CC(=O)NC(C)C)C(=O)CCNC(=O)c1ccc(Cl)cc1 -9.6%, O=C(Cn1cnc2c(nnn2Cc2ccc(F)cc2)c1=O)NCc1ccc2c(c1)OCO2 -6.6%, CCCNS(=O)(=O)c1ccc(CCC(=O)NCc2cccnc2)cc1 34.1%, COc1ccc(-n2nnnc2SCC(=O)c2ccc(OC)c(OC)c2)cc1 -6.6%, CCOC(=O)N1CCN(C(=O)c2cc3c(ccc4ccccc43)oc2=O)CC1 -5.2%, Cc1ccc(F)cc1NC(=O)c1ccc2c(c1)OCO2 -96.8%, O=C(c1ccco1)N1CCN(C(=O)C2c3ccccc3Oc3ccccc32)CC1 -5.9%, CCCc1cc(=O)[nH]c(SCc2ccc(C#N)cc2)n1 -3%, CCOc1ccc(NC(=O)Nc2ccc(N(C)C(C)=O)cc2)cc1 16.6%, Brc1ccc(-c2nnc(-c3ccccc3)o2)o1 20.5%, COc1ccc2c(c1OC)C(=O)N(c1ncn[nH]1)C2 -7.1%, Cc1cc(=O)oc2cc(OCC3CC(c4ccccc4Cl)=NO3)ccc12 (stereo not drawn) -59.7%, C=C(C)CNC(=S)/N=c1\scc(C)n1CC -4.4%, Nc1cc(=O)nc(SCc2ccccc2)n1Cc1ccco1 -95%, O=C(CS(=O)(=O)c1cn(Cc2cccc(F)c2)c2ccccc12)N1CCCCC1 -50.1%, Cc1ccc(CNC(=O)CCCNC(=O)c2ccc(Cl)cc2)n1C 7.4%, COc1ccc(Nc2cc(=O)oc3ccccc23)cc1 -88.9%, CCOC(=O)N1CCN(C(c2cccnc2)c2ccc3cccnc3c2O)CC1 (stereo not drawn) -10%, CSc1nnc2c(n1)OC(c1cn(C)c3ccccc13)N(C(C)=O)c1ccccc1-2 (stereo not drawn) -5%, COC(=O)c1sc2ncccc2c1OCc1ccc(Cl)cc1Cl -10.3%, Cc1nnc(SCC(=O)NC2CCCC2)s1 -13.9%, COc1ccc(CC(=O)Nc2sc(Cc3ccccc3)c(C)c2C(N)=O)cc1 8.4%, Cc1ccc(S(=O)(=O)NCCSC(C)(C)C)cc1 -9%, CC(N)C12CC3CC(CC(O)(C3)C1)C2 (stereo not drawn) 1%, CCOC(=O)c1c(N=CN(C)C)c(C#N)c2n1CCCC2 -8.6%, Cn1c(=O)n(C)c2cc(CNc3ccc(N4CCOCC4)c(C(=O)O)c3)ccc21 -26.1%, O=C(Nc1nccs1)C1CCN(S(=O)(=O)c2ccc(Cl)c(C(F)(F)F)c2)CC1 -9.5%, CC(C)N1C(=O)C2C(C(=O)NC3CCCCC3)C3C=CC2(O3)C1C(=O)NC1CCCC1 (stereo not drawn) -10.8%, CCOC(=O)CCc1c(C)c(C#N)c2[nH]c3ccccc3n2c1=O 0.5%, O=[N+]([O-])c1ccccc1/C=N/n1c(COc2ccccc2)n[nH]c1=S -14.7%, Cc1cc(Nc2ccccc2)n(CCC#N)n1 -2.1%, COc1ccc(-c2nnc(SCC(=O)NC3CCCCC3)o2)cc1OC -87.2%, Cc1cc(Cl)c(S(=O)(=O)NCC2CCCO2)cc1OCC(N)=O (stereo not drawn) 25.1%, CC(C)OC(=O)c1cc(NC(=O)C2C3CCC(O3)C2C(=O)O)cc(C(=O)OC(C)C)c1 (stereo not drawn) 15.7%, Cc1[nH]c2ccccc2c1C(=O)CSCC(=O)O 4.2%, O=C(NCCN1CCOCC1)[C@H](Cc1ccccc1)N1C(=O)c2ccccc2C1=O -8.5%, CSCCC(C(=O)NC1=NCCS1)N1C(=O)c2ccccc2C1=O (stereo not drawn) 5.7%, NC(=O)COc1ccc2c3c(c(=O)oc2c1)CCCCC3 -35%, COc1ccccc1NC1=NC(c2ccc(Cl)cc2)N=C(N)N1 (stereo not drawn) -12.5%, CSc1nc2ccccc2cc1/C=C(\C#N)c1ccc(Cl)cc1Cl -3.2%, O=S(=O)(c1cccs1)N1CCN(Cc2ccccc2)CC1 6.9%, O=C(NCc1ccco1)c1sc2cccc(F)c2c1Cl 0.7%, CCCC(=O)n1nc(-c2ccccc2)nc1N 25.9%, CCOC(=O)N1CCN(C(=O)CN(c2ccc(C)c(C)c2)S(=O)(=O)c2ccccc2)CC1 0.5%, Cc1ccc(CCNC(=O)C2CCN(S(=O)(=O)N3CCCC3)CC2)cc1 -9.5%, C/C(=N\NC(=O)c1ccc(C)cc1)C1C(=O)c2ccccc2C1=O -6.4%, C=CCn1c(Cn2nnc3ccccc32)nnc1SCC(=O)N/N=C/c1cc(Br)cc(OC)c1O 1.7%, C=CCn1c(COc2ccccc2F)nnc1SCC(=O)N1CC(=O)Nc2ccccc21 -4.4%, Cc1ccc(OCC(O)CN2CCN(CC(O)COc3ccc(C)cc3Cl)CC2)c(Cl)c1 (stereo not drawn) -1.2%, Cn1c(C(=O)OC(C(=O)NC2CCCCC2)c2ccccn2)cc2sccc21 (stereo not drawn) 7.6%, Cc1cccc(C)c1N1CCN(S(=O)(=O)N2CCOCC2)CC1 -11.4%, O=[N+]([O-])c1ccccc1OCCCCN1CCCCC1 -6.6%, CCOC(=O)c1ccc(NC(=O)CS(=O)(=O)c2cn(CC)c3ccccc23)cc1 -6.9%, CSc1ccc(CCNC(=O)C2CCN(c3nnc(-n4cccc4)s3)CC2)cc1 -2.8%, Cc1ccc2c(Cl)c(C(=O)NCCCn3ccnc3)sc2c1 -28.3%, Cc1cnc(NC(=O)C2CCCC2)s1 -57.6%, CC1(C)OC(=O)N2CCc3ccccc3C21C (stereo not drawn) 0.2%, COC(=O)C1=C(C)N=C2SC(C)C(=O)N2C1/C=C/c1ccccc1 (stereo not drawn) -6.2%, CC1(C)C2CCC13CS(=O)(=O)NC3C2 (stereo not drawn) 19.3%, O=C(COc1ccc2ccccc2c1)N1CCN(C(=O)c2cccs2)CC1 -21.6%, CN(C)CCCn1c(N)c(C#N)c2nc(C#N)c(C#N)nc21 -7.9%, CC(=O)Nc1ccc(S(=O)(=O)N2CCN(C(=O)c3ccccc3F)CC2)cc1 -7.6%, C/C(=C\C(=O)c1ccccc1)Nc1cccc(O)c1 2.2%, CCN(CC)CCCNC(=O)CCc1ccccc1 4.1%, Cc1ccc(C(=O)Nc2ccc3c(c2)OCO3)cc1S(=O)(=O)N1CCCCC1 7.1%, Cc1cc(NC(=O)COc2ccc(Cl)cc2Cl)n(CCC#N)n1 4.1%, C=C(Br)CN1CCN(CC(=C)Br)CC1 17.8%, Cn1cc([N+](=O)[O-])c(C(=O)Nc2ccc3c(c2)OCCO3)n1 -36.8%, CCN(CC)P(=O)(/C(Cl)=C\Nc1c(C)n(C)n(-c2ccccc2)c1=O)N(CC)CC 10.1%, Cc1cccc(Cn2c(SCCO)nc3c2c(=O)n(C)c(=O)n3C)c1 -4.1%, CCC(=O)c1ccc(OCC(O)CN2CCN(c3cccc(C(F)(F)F)c3)CC2)cc1 (stereo not drawn) 4.1%, COc1ccc(Cl)cc1C(=O)NCC#N 5.7%, O=c1c2ccccc2nc2n1C(CSCc1cccc(C(F)(F)F)c1)CS2 (stereo not drawn) -7.9%, COc1cc(/C=N\NC(=O)C2C(=O)NCC2c2ccccc2)cc(OC)c1O (stereo not drawn) -1.5%, CC(C)NC(=O)c1ccccc1S(=O)c1ccccc1C#N (stereo not drawn) -0.6%, COc1ccc(F)cc1S(=O)(=O)Nc1ccc2c(c1)OCO2 22.9%, COCCNC(=O)c1snc2ccc(Cl)cc12 11.1%, CCCN1Cc2cccc(C(=O)Nc3ccc(S(=O)(=O)N4CCCCCC4)cc3)c2C1=O 1.5%, COC(=O)c1c(-c2cccs2)csc1NC(=O)CSc1ncnc2sc(C)c(C)c12 1.8%, Cc1ccc(N2C(=O)c3ccccc3C2(O)c2ncc[nH]2)cc1 (stereo not drawn) -0.7%, O=C1c2ccccc2C(=O)c2c1cccc2N1CCN(Cc2ccccc2)CC1 8.5%, Cc1ccc(Cn2nnc3c(=O)n(CC(=O)N4CCCCC4)cnc32)cc1 5.6%, Cc1[nH]n(-c2ccc(Cl)cc2)c(=O)c1/C=N/n1c(C)nc2ccccc2c1=O 9.2%, C=C(Cl)COC(=O)C1C2C=CC(C2)C1C(=O)O (stereo not drawn) 12.1%, CCOC(=O)CSc1nc2c(c(=O)n(C)c(=O)n2C)n1Cc1ccccc1F -0.2%, COc1cc(C)nc(N2CCCC(C(=O)NCC(C)C)C2)n1 (stereo not drawn) 5.6%, Cc1n[nH]c(C)c1S(=O)(=O)N1CCCC(C(=O)NCC2COc3ccccc3O2)C1 (stereo not drawn) -3.9%

activation, active:
CCOc1cc(-c2cc(-c3ccc(OC)cc3)nc(N)c2C#N)ccc1O 32.6%, COc1ccc(OC)c(N=Cc2c(O)[nH]c3ccccc23)c1 41.3%, CCOc1ccc(N=C2NC(=O)S/C2=C\c2ccc(O)cc2)cc1 29.2%, CC1(C)CC(=O)C=C(N2CCCC2)C1 79%, CCCCN(C)C(=O)C1CCN(Cc2ccccn2)CC1 35.5%, COCCNS(=O)(=O)c1cc(Br)ccc1OC 35.9%
